Experimental data: PubChem BioAssay AID743449 (Broad Institute, 2014)
Screen size: about 9,900 compounds; about 90 (0.9%) were called active. Not shown: some 2% with an inconclusive outcome. Shown is part of a subset that was picked to be rich in actives. A number with no mark means an inactive call.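 How the source made its calls: active means mean normalized replicate activity at least 50 and at least half of replicates each reaching 50; inconclusive means only one of the two criteria met; inactive means neither criterion met.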

Assay: YAP1 pathway inhibitors via CTGF transcript, primary screen, DLD1 colon cancer cells, RT-qPCR, single point (AID 743449);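 further: 0% = neutral control wells and 100% = dasatinib control wells; higher means stronger suppression of CTGF expression like dasatinib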
Conditions: DLD1 CTGF mRNA qPCR, 24 h; at 12.5 µM; active compounds read high

Compound	inhibition
COc1ccccc1CN1[C@@H]2c3ccc(C4=CCCC4)c(=O)n3C[C@H]1[C@H](CO)[C@H]2C(=O)N(C)C	2.56%
COc1ccc(C(=O)N2C[C@@H]3[C@H](c4ccccc42)[C@H](CO)N3C(=O)NC(C)C)cc1	-12.1%
Cc1ccc(S(=O)(=O)N[C@H]2C=C[C@H](CC(=O)NCc3ccc(Cl)c(Cl)c3)O[C@H]2CO)cc1	52.5% (active)
CC(=O)N1CCCCN2[C@@H](CO)[C@@H](c3ccc(-c4ccccc4)cc3)[C@@H]2C1	-12.5%
C[C@@H]1CN([C@@H](C)CO)C(=O)c2ccccc2-c2ccccc2CO[C@@H]1CN(C)Cc1ccc(Oc2ccccc2)cc1	44.4%
COc1ccc(NC(=O)N(C)C[C@H]2Oc3c(NC(=O)CCCCCC(=O)Nc4ccccc4N)cccc3C(=O)N([C@H](C)CO)C[C@@H]2C)cc1	51% (active)
O=C(Nc1ccc(F)cc1)N1C[C@@H]2[C@H](c3ccccc31)[C@@H](CO)N2Cc1ccccc1Cl	-18.1%
CCCNC(=O)N1[C@@H]2Cn3c(cccc3=O)[C@H]1[C@@H](C(=O)N1CCC(Cc3ccccc3)CC1)[C@@H]2CO	-24.7%
COc1ccc(S(=O)(=O)N(C)C[C@@H]2Oc3c(NC(=O)c4nc5ccccc5s4)cccc3C(=O)N([C@H](C)CO)C[C@H]2C)cc1	9.74%
COCC(=O)N1CC[C@@H]2[C@@H](CO)Nc3ccc(C#Cc4ccc(F)cc4)cc3[C@@H]21	12.9%
COc1ccc(C(=O)N2C[C@H]3[C@@H](c4ccccc42)[C@@H](CO)N3Cc2ccccc2Cl)cc1	-11.9%
Cc1ccc(S(=O)(=O)N2CC[C@@H]3[C@H](CO)Nc4ccc(-c5cccc(C(=O)N(C)C)c5)cc4[C@@H]32)cc1	-15%
N#C[C@@H]1[C@H](c2ccc(-c3cccc(F)c3)cc2)[C@@H](CO)N1C(=O)CN1CCOCC1	0.153%
Cc1ccc(S(=O)(=O)Nc2ccc3c(c2)CC(=O)N([C@@H](C)CO)C[C@H](C)[C@@H](CN(C)S(=O)(=O)c2ccccc2)O3)cc1	-31.9%
C[C@@H]1CN([C@H](C)CO)S(=O)(=O)c2ccc(C#Cc3cccc(F)c3)cc2O[C@@H]1CN(C)S(=O)(=O)c1cn(C)cn1	72.6% (active)
COc1cccc(NC(=O)N2C[C@H](O)COC[C@H]3O[C@H](CC(=O)N(C)C)CC[C@@H]32)c1	-3.69%
O=C(CC1CC1)N1CC(=O)N2[C@H](CO)[C@@H](c3ccc(C#Cc4cccc(F)c4)cc3)[C@H]2C1	50.5% (active)
C[C@@H]1CN([C@H](C)CO)C(=O)c2ccccc2-c2ccccc2CO[C@H]1CN(C)C(=O)[C@@H]1CCCN1C	3.47%
C[C@H]1CN([C@@H](C)CO)C(=O)c2cccc(NC(=O)c3nc4ccccc4s3)c2O[C@@H]1CN(C)C(=O)Nc1ccc2c(c1)OCO2	78.9% (active)
CS(=O)(=O)N1[C@H](CO)[C@@H](c2ccc(-c3ccccc3F)cc2)[C@@H]1C#N	16.4%
COc1ccc2c3c(n(C)c2c1)[C@@H](CO)N(S(C)(=O)=O)CC31CCN(Cc2nccs2)CC1	14%

Compound	inhibition
CS(=O)(=O)N1[C@@H](CO)[C@@H](c2ccccc2)C12CN(Cc1cc(F)ccc1F)C2	2.97%
CC(C)(C)[S@](=O)N1Cc2cc(C(=O)NC3CCC3)nc(-c3cccc(-c4ccccc4F)c3)c2[C@@H]1CCO	41%
C[C@H]1CC=CC[C@@H](c2ccc(F)cc2)NC(=O)[C@H](Cc2ccccc2)N(C)C(=O)c2ccccc2O1 (mixture of isomers)	64% (active)
CO[C@@H]1CN(C)C(=O)c2ccc(NC(=O)c3nc4ccccc4s3)cc2OC[C@@H](C)N(Cc2cccnc2)C[C@@H]1C	1.63%
O=C(CC1CC1)N1CC(=O)N2[C@H](C1)[C@@H](c1ccc(/C=C/c3ccccc3)cc1)[C@@H]2CO	16.9%
COc1ccccc1S(=O)(=O)N1CC[C@@H]2[C@H]1c1cc(-c3cccc(C#N)c3)ccc1N(C)[C@H]2CO	62.1% (active)
Cc1noc(C)c1S(=O)(=O)N(C)C[C@H]1OCc2ccccc2-c2ccccc2C(=O)N([C@H](C)CO)C[C@H]1C	-25.8%
O=C(Nc1ccc(C(F)(F)F)cc1)Nc1ccc2c(c1)[C@@H]1C[C@H](CC(=O)N3CCc4ccccc4C3)O[C@H](CO)[C@@H]1O2	-58%
CC(=O)N1CC2(C1)[C@H](c1ccccc1)[C@H](CO)N2C(=O)c1cnccn1	-10.2%
Cc1ccc(S(=O)(=O)Nc2ccc3c(c2)C(=O)N([C@H](C)CO)C[C@H](C)[C@@H](CN(C)S(=O)(=O)c2cccs2)OCCCC[C@H](C)O3)cc1	-31%
O=C(C[C@@H]1CC[C@H]2[C@@H](COC[C@H](O)CN2C(=O)Nc2ccc(Cl)cc2)O1)NCC1CCCCC1	4.31%
CC(C)[C@H]1C(=O)N[C@H](c2cccc(Cl)c2)CC=CC[C@H](C)Oc2ccccc2C(=O)N1C (mixture of isomers)	-2.2%
CN1C(=O)c2cc(NC(=O)c3cccc(Cl)c3)ccc2OC[C@H]2O[C@@H](CC(=O)NC3CCCCC3)CC[C@H]21	19.3%
COc1ccc(CN(C)C[C@@H]2Oc3ccc(NC(=O)Nc4ccc5c(c4)OCO5)cc3CC(=O)N([C@@H](C)CO)C[C@H]2C)cc1	13.9%
Cc1ccc(S(=O)(=O)Nc2ccc3c(c2)C(=O)N([C@H](C)CO)C[C@@H](C)[C@H](CN(C)S(=O)(=O)c2cccs2)OCCCC[C@@H](C)O3)cc1	57.5% (active)
COc1ccccc1C(=O)Nc1ccc2c(c1)C(=O)N(C)C[C@H](OC)[C@H](C)CN(C(C)=O)[C@H](C)CO2	-22.7%
O=C(C[C@@H]1CC[C@@H]2[C@H](COC[C@@H](O)CN2C(=O)c2cnccn2)O1)N1CCN(c2ccccc2)CC1	-2.5%
O=S(=O)(c1ccccc1)N1CCCCN2[C@H](CO)[C@H](c3ccc(C#CC4CCCC4)cc3)[C@H]2C1	-84.2%
CO[C@H]1CN(C)C(=O)c2cc(NC(=O)Nc3ccccc3F)ccc2OC[C@@H](C)N(CCC(F)(F)F)C[C@@H]1C	8.27%
O=C1CCCCn2nncc2COC[C@H](Cc2ccccc2)N1	-21.7%
COc1cccc(S(=O)(=O)N[C@H]2CC[C@H](CC(=O)NC3Cc4ccccc4C3)O[C@H]2CO)c1	3.79%

Compound	inhibition
CO[C@@H](CN(C)S(=O)(=O)c1ccc(C)cc1)[C@@H](C)CN([C@H](C)CO)S(=O)(=O)c1cccc(Cl)c1	74.7% (active)
COc1cccc(S(=O)(=O)N[C@H]2CC[C@@H](CC(=O)NC3Cc4ccccc4C3)O[C@H]2CO)c1	0.76%
C/C=C/c1ccc([C@@H]2[C@@H](CO)N(CC3CCCC3)C23CN(S(=O)(=O)CC)C3)cc1	-26.7%
CCCC#Cc1ccc([C@@H]2[C@H]3CN(S(=O)(=O)c4ccccc4C)CC(=O)N3[C@H]2CO)cc1	26.1%
CCS(=O)(=O)N1CC2(CN(C(=O)c3ccc(F)cc3)[C@@H](CO)c3[nH]c4cc(OC)ccc4c32)C1	11.6%
CCC(=O)N1Cc2cc(C(=O)NCc3cccc(F)c3)nc(-c3cccc(C4=CCCC4)c3)c2[C@H]1CCO	50.2% (active)
COc1ccc(NC(=O)N[C@H]2CC[C@H](CCNC(=O)CN3CCOCC3)O[C@H]2CO)cc1	-23.1%
C[C@H]1CN([C@@H](C)CO)C(=O)c2cc(NC(=O)C3CC3)ccc2O[C@@H]1CN(C)S(=O)(=O)c1ccccc1	-17.4%
COc1ccccc1C(=O)Nc1ccc2c(c1)C(=O)N(C)C[C@@H](OC)[C@@H](C)CN(C(C)=O)[C@@H](C)CO2	-6.31%
C[C@@H]1CN([C@@H](C)CO)C(=O)c2c(c3ccccc3n2C)-c2ccccc2CO[C@H]1CN(C)S(=O)(=O)c1ccc([N+](=O)[O-])cc1	7.85%
C[C@@H]1CC=CC[C@H](c2ccc(F)cc2)NC(=O)[C@@H](Cc2ccccc2)N(C)C(=O)c2ccccc2O1 (mixture of isomers)	60.2% (active)
CC(C)[C@@H]1C(=O)N[C@H](c2cccc(Cl)c2)CC=CC[C@@H](C)Oc2ccccc2C(=O)N1C (mixture of isomers)	14.5%
Cc1cccc(-c2ccc([C@@H]3[C@@H](CO)N4CCCCN(S(=O)(=O)c5ccccc5F)C[C@@H]34)cc2)c1	63.6% (active)
O=C(c1cccc(F)c1)N1CCCCN2[C@H](CO)[C@@H](c3ccc(C#CC4(O)CCCC4)cc3)[C@@H]2C1	-4.53%
C[C@@H]1CN([C@@H](C)CO)C(=O)c2ccccc2-c2ccccc2CO[C@@H]1CN(C)Cc1ccccc1C(F)(F)F	-64.4%
C[C@@H]1CN([C@@H](C)CO)S(=O)(=O)c2ccc(C#Cc3cccc(F)c3)cc2O[C@@H]1CN(C)S(=O)(=O)c1cn(C)cn1	40.9%
C[C@@H]1CCCCO[C@@H](CN(C)CC2CCCCC2)[C@@H](C)CN([C@@H](C)CO)C(=O)c2cc(NS(C)(=O)=O)ccc2O1	2.58%
C[C@@H]1CN([C@@H](C)CO)C(=O)Cc2cc(NC(=O)C3CCCCC3)ccc2O[C@@H]1CN(C)Cc1ccc(Cl)c(Cl)c1	50.3% (active)
CO[C@@H]1CN(C)C(=O)c2cc(NC(=O)Nc3cccc(Cl)c3)ccc2OC[C@@H](C)N(C(=O)Nc2c(C)noc2C)C[C@H]1C	19.6%
COc1ccc(-c2ccc([C@H]3[C@H](CO)N4C(=O)CN(C(=O)C5CC5)C[C@@H]34)cc2)cc1	4.63%
